According to ChEMBL document CHEMBL3988442, “University of Dundee, Small-Polar-MMV Screening Library” (2021):
About 13,000 (27%) of roughly 48,000 compounds showed an effect of 50% or more. The list shows a part of the results.

These compounds were tested on Wolbachia pipientis (assay: Anti-Wolbachia Cell-Based Screen). Settings: 5 µM.
Assay type: functional
Set-up: scale not given: in the data most compounds retested in dose-response had high values

Row | SMILES | Percent Effect [%]
1 | COCC1COCCC12CCN(S(=O)(=O)c1ccccc1)CC2 (centres undefined) | 111.6
2 | COc1cc(C(=O)N2Cc3cnc(C(C)(C)C)nc3C2)ccn1 | -33.89
3 | CC1CCCCN1Cc1nc(Cc2ccccc2)no1 (centres undefined) | -14.27
4 | Cn1ccnc1C1CCN(S(=O)(=O)c2ccc3c(c2)OCCO3)CC1 | -44.72
5 | Cc1cc(CC(=O)N(CC2CN(C)CCO2)c2nccs2)no1 (centres undefined) | -0.7073
6 | CN(CCc1ccccc1)c1cnn(CC(=O)N2CCOCC2)c(=O)c1 | 17.19
7 | Cc1nn(C)cc1S(=O)(=O)NCC(c1ccccc1Cl)N1CCCC1 (centres undefined) | 87.53
8 | Cc1ccc(F)c2c1CCCN2Cc1cc(=O)n(C)c(=O)n1C | 107.3
9 | COc1cccc(CNC2CCc3ccc(C)cc32)n1 (centres undefined) | 12.65
10 | Cc1noc(NC(=O)c2ccc(OC(F)(F)F)cc2)n1 | 14.41
11 | CCc1nc(C2CCCN2CC(=O)Nc2nncs2)no1 (centres undefined) | -0.024
12 | CCNC(=O)C1CCCN1S(=O)(=O)c1sc(=O)[nH]c1C (centres undefined) | -8.251
13 | Cc1ccc(NC(=O)Nc2cnc(N3CCN(C)CC3)nc2)c(Cl)c1 | -7.625
14 | Cc1ccc(C(CNC(=O)c2cc(CC(C)C)nn2C)N(C)C)cc1 (centres undefined) | -5.66
15 | O=C(NCC(O)c1ccc(F)cc1F)c1cccc(F)c1 (centres undefined) | -1.094
16 | Cc1nccc(N2CCCC(C)(c3[nH]ncc3C(N)=O)C2)n1 (centres undefined) | 108.3
17 | CN(Cc1ccco1)C[C@H]1OC[C@@H]2CN(c3ncc(F)cn3)CC[C@@H]21.O=C(O)C(F)(F)F.O=C(O)C(F)(F)F | 81.17
18 | CC(=O)Nc1nc(CN2CCCC2Cn2cc(C)cn2)cs1 (centres undefined) | -0.668
19 | COCc1noc(C2(c3ccc(OC)cc3)CCOCC2)n1 | -14.42
20 | COc1ccccc1C1CNC(=O)c2nc(-c3cn(C)nc3C)[nH]c2C1 (centres undefined) | -4.665
21 | O=C(CCc1cccnc1)Nc1ccc(OCC2CCOCC2)cc1 | -6.342
22 | CS(=O)(=O)N[C@@H]1CCN(Cc2cccs2)[C@H]1Cc1cccnc1 | -19.82
23 | CCS(=O)(=O)N1C[C@H]2CN(Cc3cccc(C)c3)C(=O)[C@H]2C1 | 103

Row | SMILES | Percent Effect [%]
24 | Cc1nccn1CCN(C)c1nc(-c2ccc(Cl)cc2)nc2c1CNC2 | -50.51
25 | CCc1nc(C2CCCN2Cc2ccno2)no1 (centres undefined) | 111.3
26 | O=C(CCc1ccco1)N1CCC(Nc2cccnn2)CC1 | 108.6
27 | CC(NC(=O)NCC1(c2ccc(F)cc2)CCC1)c1nncn1C (centres undefined) | -3.695
28 | O=C(NCc1cccs1)NCC(O)(c1cccs1)C1CC1 (centres undefined) | 4.96
29 | O=C(NCc1cnn(-c2ccc(F)cc2F)c1)C1CCCO1 (centres undefined) | 2.744
30 | CNC(=O)C1CN(C(=O)c2cccs2)CCN(S(C)(=O)=O)C1 (centres undefined) | 103.3
31 | CCn1ccnc1CN1CCCN(C(=O)c2cc(Cl)c[nH]2)CC1 | -1.253
32 | O=c1[nH][nH]cc1-c1ccnc(NCCN2CCCC2)n1 | -6.447
33 | CN(CC1CCCCO1)C(=O)c1ccnc(OC2CCC2)c1 (centres undefined) | 4.497
34 | CC(C)S(=O)(=O)CCN1CCN(C(C#N)c2ccccc2)CC1 (centres undefined) | 88.63
35 | Cn1ccnc1C(=O)N1CCC2(CCCN2CC2CC2)CC1.O=C(O)C(F)(F)F | 5.734
36 | O=c1n(CCSCc2ccccc2Cl)nc2ccccn12 | 6.647
37 | CCOCC1c2c(ncn2C)CCN1C(=O)c1ccoc1 (centres undefined) | 86.79
38 | Cc1cn2c(n1)CCC(NC(=O)c1csc(C(C)C)n1)C2 (centres undefined) | 134.7
39 | O=C(c1ccn[nH]1)N1CCCC(n2cncn2)C1 (centres undefined) | 8.656
40 | CCN(C)CC1CCN(c2ncc(Br)cn2)C1 (centres undefined) | -2.721
41 | Cc1n[nH]c(C)c1CC(=O)N1CCC2(CC1)CN(C)CCN2C | -2.947
42 | CC(C)N1CCC(Nc2ccn(C)n2)C1=O (centres undefined) | -18.51
43 | CCC[C@H]1CN(Cc2ccc(N(C)C)nc2)C[C@@H]1NC(=O)CCOC | -4.276
44 | CN(Cc1cc(C2CC2)on1)C(=O)CN1C(=O)OC(C)(C)C1=O | -4.246
45 | COCC1CN(Cc2ccccn2)Cc2cn(C)nc21.O=C(O)C(F)(F)F.O=C(O)C(F)(F)F.O=C(O)C(F)(F)F (centres undefined) | -7.522
46 | Cc1cc2ccccc2n1CCC(=O)N1CCC[C@H]1C(N)=O | -2.793

Row | SMILES | Percent Effect [%]
47 | Cn1cc(C(=O)N2CCCN(C3Cc4ccccc4C3)CC2)cn1 | -3.221
48 | Cc1ccc(S(=O)(=O)NCC2(O)CCOc3ccccc32)s1 (centres undefined) | 0.721
49 | O=C(c1ccc(-c2cc[nH]n2)cc1)N1CC[C@H](CO)[C@H](O)C1 | 0.4
50 | COCC1c2nnn(C)c2CCN1C(=O)COc1ccccc1C (centres undefined) | 112
51 | CCn1cc(CN2CCC(c3ccncc3)CC2)cc1C#N | 18.43
52 | Cc1nc2c(c(C)c1CC(=O)Nc1ccc(Cl)cc1)c(=O)[nH]n2C | -4.982
53 | Cc1ccc(NC(=O)NCC(c2cnn(C)c2)N(C)C)c(C)c1 (centres undefined) | -2.112
54 | CCN(CC)Cc1ccc(C(=O)N2CCCCC2Cn2cccn2)o1 (centres undefined) | -4.824
55 | CSCCC(=O)NCc1cc2n(n1)CCCN(C1CCCCC1)C2 | 170.8
56 | CN(C)C[C@H]1OC[C@@H]2CCN(C(=O)Cc3cccs3)C[C@@H]21.O=C(O)C(F)(F)F | -1.59
57 | CCOCC(=O)NC1(c2cccc(Cl)c2)CC1 | -6.24
58 | CN1CC[C@]2(CN(S(C)(=O)=O)C[C@H]2c2ccccc2)C1=O | 102.2
59 | COC(C)(C)CC(C)NC(=O)Nc1ccccn1 (centres undefined) | 11.35
60 | O=C(CC1CC2(CCNCC2)c2ccccc21)NCC1CC1 (centres undefined) | 105
61 | Cc1cc(NC(=O)N(CC2CCOC2)C2CC2)no1 (centres undefined) | -8.865
62 | COc1cccc(-c2ncc(CN3CCOCC(O)C3)s2)c1 (centres undefined) | -5.443
63 | Cc1ccc(CNC(=O)c2c[nH]nc2NC(=O)COCC2CC2)cc1 | -19.21
64 | CC(C)C(=O)NC1CCCN(C(=O)c2ccc(O)c(Cl)c2)C1 (centres undefined) | 88.73
65 | CC(C)CCCNC(=O)Nc1ccc(C(N)=O)c(Cl)c1 | 114.9
66 | CC(=O)N1CCCCC1c1nnc2n1CCNC2 (centres undefined) | 131
67 | O=C(O)C(F)(F)F.O=C(c1ccc(F)cc1)N1C[C@H]2CCC[C@@]2(COCc2ccncc2)C1 | 3.034
68 | CN(C)C(=O)c1cccnc1-c1ccc2c(c1)OCCO2 | -4.201
69 | CCC(=O)Nc1cccc(C(=O)NCCC2=CSC3=NCCCN23)c1 | 108.7

Row | SMILES | Percent Effect [%]
70 | CN1CCCC1c1ccnc(-c2ccccn2)n1 (centres undefined) | 114
71 | O=C(O)CCN(Cc1ccc(F)c(F)c1)C(=O)C1CC1 | 170.7
72 | Cc1cc(C)nc(N2CCCC(Cn3cc(CN(C)C)nn3)C2)n1 (centres undefined) | 5.215
73 | Nc1nc2c(c(N3CCN(C(=O)c4cccs4)CC3)n1)CCCC2 | 3.246
74 | Cc1noc2nc(C3CCN(Cc4cccnc4)CC3)cc(C(F)F)c12.Cl | -9.901
75 | CN(Cc1ccsc1)C(=O)c1ccc(F)c(NS(C)(=O)=O)c1 | 0
76 | COCCC1(CO)CCCN(C(=O)c2cccnc2OC)C1 (centres undefined) | -0.7359
77 | c1cncc(-c2nnc([C@H]3CCN(CC4CC4)C3)o2)c1 | 10.36
78 | CCc1nc2n(n1)CC(NCC(=O)Nc1cc(C)on1)CC2 (centres undefined) | -10.03
79 | CNS(=O)(=O)Cc1ccc(CNc2cncc(-n3cccn3)n2)cc1 | 3.239
80 | CS(=O)(=O)c1ccc(CN2CCCC3(C2)C(=O)Nc2ccccc23)cc1 (centres undefined) | 12.45
81 | COc1ccc(NC(=O)N2CCCCC2c2ncc[nH]2)cc1 (centres undefined) | 18.67
82 | CC(=O)N1CCCc2sc(C(=O)NC3CC3)nc21 | 2.286
83 | Cc1nc(NS(=O)(=O)c2cc(Br)ccc2C)no1 | -15.2
84 | CCn1cc(-c2nccnc2C2CCCN(C(C)=O)C2)cn1 (centres undefined) | 156.7
85 | Cn1c2c(ccc1=O)CC(Nc1ncc(F)cn1)CC2.O=C(O)C(F)(F)F (centres undefined) | -3.561
86 | CCC1CN(C(=O)c2cc(CN(C)CCc3ccccc3)on2)CCO1 (centres undefined) | -31.04
87 | COc1ccccc1-c1ccc(C2CCCN(C(C)=O)C2)nc1 (centres undefined) | 120.7
88 | Cc1ccc2c(n1)N(Cc1cccnc1)CCN(C(=O)C1CC=CC1)C2 | 112.8
89 | COCCN1CC(=O)N2CC[C@@H](O)C[C@H]2C1=O | 111.7
90 | CC(C)N1CCO[C@H]2CN(S(=O)(=O)c3ccc(C#N)cc3)C[C@H]21 | -6.179
91 | CO[C@H]1CN(C(=O)c2ccc3c(c2)OCO3)[C@@H]2COC[C@H]12 | -7.485
92 | O=c1cc(CNS(=O)(=O)C2CC2)nc2n1CCCNC2 | 10.88

Row | SMILES | Percent Effect [%]
93 | CO[C@@H]1CCN(S(=O)(=O)c2cccs2)[C@H]1Cc1cccnc1.O=C(O)C(F)(F)F | 5.775
94 | Cc1nc(C(=O)N2CCC(c3nccn3Cc3ccncc3)CC2)cs1 | -0.8492
95 | Cc1ccc(F)c2c1CCCN2CC(=O)NC1CCS(=O)(=O)C1 (centres undefined) | 90.32
96 | CN(CCO)Cc1nnc(C2CCN(C(=O)c3cccn3C)CC2)n1C | -1.148
97 | CNc1nc(C(=O)N2CCC3(CCCN(CC4CC4)C3=O)C2)cs1 (centres undefined) | -46.01
98 | CC(=O)NCCNc1nccc(CCC(F)(F)F)n1 | -2.049
99 | CCS(=O)(=O)CCSc1ccc(Cl)cc1 | 82.02
100 | Cc1ncsc1CN1CC[C@H]2OCC[C@@]2(C(=O)N2CCOCC2)C1.O=C(O)C(F)(F)F | 1.512
101 | NS(=O)(=O)c1ccc(CNC(=O)c2ccc(Cl)cc2F)cc1 | -5.173
102 | O=C(O)CC1COCCN1C(=O)C1(c2ccc(Cl)cc2)CCC1 (centres undefined) | 14.34
103 | OC1(CNCCc2nc3c(s2)CCCC3)CNCCOC1 (centres undefined) | 109
104 | COc1ccc(CN2CCCN(c3cc(C(N)=O)ccn3)CC2)cc1 | 15.11
105 | NS(=O)(=O)CCN1CCOC(c2ccsc2)C1 (centres undefined) | -9.667
106 | O=C1NCCCCC1NC(=O)C1(c2ccccc2)CCOCC1 (centres undefined) | -10.73
107 | O=C(c1cnccn1)N1CCC2(CCN(Cc3ccsc3)CC2)CC1 | 105.9
108 | CCc1cc(N2CCC(F)(F)CC2)n2nc(C)c(C)c2n1 | -3.857
109 | CCN1CC2(CCC1=O)CCN(Cc1nncn1C(C)C)CC2 | 3.317
110 | COc1ccc(F)cc1C[S+]([O-])CC(=O)NCc1ccccc1 (centres undefined) | -20.74
111 | Cc1ccc(N2CC3(CCN(c4nccs4)C3)C2)nn1 | -7.178
112 | O=C(CCCc1ccccn1)NCC(O)c1ccccc1Cl (centres undefined) | 8.067
113 | Cc1nsc(NC(=O)NC2(CN3CCOCC3)CCCCC2)n1 | 1.675
114 | CN(C)C(=O)[C@H]1C[C@@H]2CN(c3ncccn3)C[C@H]1O2 | 10.85
